An excerpt weighted towards active compounds, which were near 4% of everything screened.
Beta apoptosis: blocks beta cell apoptosis; AID 435005; 300,000 tested, 0.8% active; INS-1E cytokine-induced death, ATP luminescence, 48 h; percent of positive-control rescue, neutral wells zero; protection from apoptosis, % (concentration not given with the values);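 active means Every replicate reaches about 75%, or at least half do and their mean reaches it too, limit read from the data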;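 further: 0% = cytokine-treated negative control wells and 100% = positive control rescue; higher means more ATP so stronger rescue from cytokine killing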
Gli-Sufu antag: antagonists of Gli-Sufu signaling; inhibition, % at 5 µM; Sufu-KO-LIGHT fibroblasts, Gli luciferase reporter luminescence; AID 588413; 340,000 tested, 0.74% active;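 active means inhibition above about 55%, limit read from the data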;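 further: 0% = DMSO-treated cells and 100% = wells with medium but no cells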
CSC inhib: cancer stem cell inhibition | cancer stem cell-like cells viability, luminescence | inhibition, % at 7.5 µM | 300,000 tested, 1.1% active | AID 2717; in the data active means inhibition above about 75%; tested in HMLE shEcad cells
Mdm2-MdmX inh: inhibitors of human Mdm2/MdmX interaction | O15151+Q00987 | SaOS-2 split-luciferase Mdm2/MdmX complementation, luminescence | inhibition, % at 8 µM | 330,000 tested, 3% active;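 active means inhibition of at least 50% at 8 µM in the primary screen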
Target sequence (O15151 whole entry, looked up): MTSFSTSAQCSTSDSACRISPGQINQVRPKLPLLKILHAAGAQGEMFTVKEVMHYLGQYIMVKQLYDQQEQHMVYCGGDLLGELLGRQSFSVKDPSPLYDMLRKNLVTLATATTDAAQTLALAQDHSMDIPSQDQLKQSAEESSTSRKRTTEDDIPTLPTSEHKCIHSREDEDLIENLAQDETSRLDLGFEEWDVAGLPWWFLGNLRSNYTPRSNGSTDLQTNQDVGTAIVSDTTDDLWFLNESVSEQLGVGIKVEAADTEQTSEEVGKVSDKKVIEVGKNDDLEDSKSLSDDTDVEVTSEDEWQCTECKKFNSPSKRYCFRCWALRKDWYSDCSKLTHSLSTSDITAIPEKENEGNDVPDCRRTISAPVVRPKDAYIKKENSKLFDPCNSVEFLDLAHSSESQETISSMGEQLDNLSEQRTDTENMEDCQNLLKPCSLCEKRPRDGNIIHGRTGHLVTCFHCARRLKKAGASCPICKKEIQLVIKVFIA
Target sequence (Q00987 whole entry, looked up): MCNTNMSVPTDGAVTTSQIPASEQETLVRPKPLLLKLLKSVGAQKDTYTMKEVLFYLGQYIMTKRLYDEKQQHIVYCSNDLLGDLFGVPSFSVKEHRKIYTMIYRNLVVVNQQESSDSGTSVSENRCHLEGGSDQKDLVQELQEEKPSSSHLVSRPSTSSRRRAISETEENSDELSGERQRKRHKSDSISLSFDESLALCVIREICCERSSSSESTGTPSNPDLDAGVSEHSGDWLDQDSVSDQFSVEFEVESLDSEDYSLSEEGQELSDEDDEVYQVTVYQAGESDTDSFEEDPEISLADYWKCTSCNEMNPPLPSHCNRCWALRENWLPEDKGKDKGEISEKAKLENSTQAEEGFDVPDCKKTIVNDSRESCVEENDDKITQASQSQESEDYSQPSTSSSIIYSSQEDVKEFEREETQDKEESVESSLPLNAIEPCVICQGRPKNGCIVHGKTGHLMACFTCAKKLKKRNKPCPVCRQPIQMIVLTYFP
Shn3 inh set2: Schnurri-3 reporter inhibition in Clone20 osteoblasts | 360,000 tested, 0.52% active | inhibition, % at 12.5 µM | AID 588674 | Clone20 osteoblast Shn3 3'UTR firefly luciferase, 24 h;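 active means mean inhibition of at least 75% with every replicate also reaching 75%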;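 further: 0% = median of neutral control wells and 100% = pilot-screen positive control compound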
PAX8 reporter: lowers PAX8-driven luciferase in RMG-I cells | AID 652154 | RMG-I TPO-luciferase reporter, SteadyGlo, 24 h | inhibition, % at 12.6 µM | 360,000 tested, 1.2% active;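 active means mean replicate inhibition at least 60% with every replicate also reaching 60%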;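 further: luciferase light reporting Pax8 driven TPO promoter activity; plate controls were median of neutral control wells for no effect and mitoxantrone controls for full effect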
Mdm2-MdmX conf: confirmation of human Mdm2/MdmX interaction inhibitors | AID 489028 | Mdm2-MdmX binding, luminescent assay | shares compounds with Mdm2-MdmX inh | 10,000 tested, 55% active | inhibition, % at 8 µM; in the data active means inhibition above about 40%
FLuc counter: full-length luciferase inhibition in Mdm2/MdmX counter-screen; shares compounds with Mdm2-MdmX inh; SaOS-2 full-length luciferase counterscreen, luminescence; inhibition, % at 8 µM; 6,200 tested, 77% active; AID 504607;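 active means mean inhibition at 8 µM reaching about 37%, which flags the compound as non-specific, limit read from the data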;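 further: p53-null SaOS-2 cells with luciferase driven by a doxycycline-inducible promoter; compound on cells about two nights before reading with doxycycline added after day one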
An asterisk follows results filed as active; nt = not tested or not shown.

SMILES | Beta apoptosis | Gli-Sufu antag | CSC inhib | Mdm2-MdmX inh | Shn3 inh set2 | PAX8 reporter | Mdm2-MdmX conf | others
O=[N+]([O-])c1cc(C(F)(F)F)ccc1NCCNC(=S)Nc1ccc(Cl)cc1 | 36 | -3 | 106* | 89* | 5 | nt | 27
CN(C)CCCn1c(=O)n(C2CCCCC2)c(=O)c2c3c(sc21)CCCCC3 | 22 | 33 | 16 | 90* | 2 | 17 | 72* | FLuc counter=66*
Cc1nc(C(=O)Nc2ccccc2)sc1C1(C)CC(c2cccc([N+](=O)[O-])c2)=NO1 (stereo unspecified) | 3 | -12 | 10 | 85* | -13 | -45 | 63* | FLuc counter=49*
O=C(C[C@@H]1CC[C@@H]2[C@H](COC[C@H](O)CN2C(=O)c2ccccc2)O1)N1CCOCC1 | nt | nt | nt | nt | nt | 0 | nt
COC(=O)CCS(=O)(=O)c1nc(-c2ccccc2)cc(C(F)(F)F)n1 | 28 | -4 | nt | 84* | 76 | nt | 100* | FLuc counter=51*
Cc1ccc(S(=O)(=O)c2cc3c(=O)n4ccccc4nc3n(C)c2=N)cc1C | -8 | 17 | -11 | 86* | 14 | 9 | 24
C[C@@H]1CN([C@H](C)CO)C(=O)c2cc(NC(=O)CCCN(C)C)ccc2O[C@@H](C)CCCCO[C@@H]1CN(C)CC1CCCCC1 | nt | nt | nt | nt | nt | 5 | nt
COCCNC(=O)C[C@H]1C[C@@H]2c3cc(NS(=O)(=O)c4ccc(F)cc4)ccc3O[C@@H]2[C@@H](CO)O1 | nt | nt | nt | nt | nt | -1 | nt
OC[C@@H]1[C@H](c2ccc(C#Cc3ccccc3)cc2)[C@H]2CN(Cc3cncnc3)CCCCN12 | nt | nt | nt | nt | nt | -23 | nt
C[C@H](CO)N1C[C@H](C)[C@H](CN(C)S(=O)(=O)c2ccc(F)cc2)Oc2c(NS(=O)(=O)c3ccc(Cl)cc3)cccc2C1=O | nt | nt | nt | nt | nt | 23 | nt
COc1ccc(-c2cccc(-c3cc(=O)oc4cc(OC)c(OC)c(OC)c34)c2)cc1 | nt | 0 | nt | 37 | -30 | 12 | nt
CC(C)C(=O)Nc1ccc2c(c1)C(=O)N(C)[C@H]1CC[C@@H](CC(=O)NCc3cccc(F)c3)O[C@H]1CO2 | nt | nt | nt | nt | nt | -3 | nt
C[C@@H]1CN([C@H](C)CO)C(=O)c2cc(NS(=O)(=O)c3ccccc3)ccc2O[C@@H](C)CCCCO[C@@H]1CN(C)S(=O)(=O)c1ccc(Cl)cc1 | nt | nt | nt | nt | nt | 52 | nt
COc1ccc(/C=N/Nc2ccc(C(=O)O)cc2)c(OC)c1OC | 3 | -15 | 6 | 7 | -37 | -89 | nt
Cc1ccccc1N1CCN(CCCN2C(=O)CC(=C(c3ccccc3)c3ccccc3)C2=O)CC1 | -9 | -16 | -8 | 32 | 4 | nt | nt
CCC(C)[C@H](NC(=O)N1CC(=O)Nc2ccccc21)C(=O)Nc1ccccc1C (stereo partly specified) | nt | -5 | -4 | 67* | -12 | 36 | 64* | FLuc counter=39*
O=[N+]([O-])c1ccc(-c2nc(C(Cl)Cl)c3ccccc3n2)cc1 | 94* | 35 | 97* | 99* | 67 | 3 | 100* | FLuc counter=51*
CCc1cc2cc3c(cc2nc1SCC(=O)Nc1cc(C)on1)OCO3 | 23 | -1 | -10 | 81* | nt | nt | 8
CCOC(=O)c1c(Nc2ccc(Cl)cc2)sc(/C=C2\C=Nc3ccccc32)c1O | 8 | -5 | nt | 64* | 10 | 5 | 18
Cc1nn(CC(=O)NCCCN2CCN(C)CC2)c(=O)c2cc(-c3ccccc3)nn12 | -4 | -7 | 39 | 7 | -2 | -9 | nt
C[C@H](CO)N1C[C@H](C)[C@H](CN(C)CC2CCCC2)Oc2ncc(-c3cccc(F)c3)cc2C1=O | nt | nt | nt | nt | nt | 0 | nt
CCOc1cc(N2CCOCC2)c(OCC)cc1NC(=O)COc1ncnc2ccccc12 | -2 | 5 | -19 | 4 | 1 | 18 | nt
Cc1ccc(CN2CCC(c3cc(-c4ccc(Cl)cc4)n[nH]3)CC2)cc1 | 51 | 21 | 30 | 64* | 59 | 19 | 36 | FLuc counter=74*
O=C1NC[C@H](c2ccccc2)OC(=O)[C@@H](Cc2ccc(F)cc2)C/C=C\C[C@H]1CC(=O)N(CCO)Cc1ccccc1 | 8 | 20 | 41 | 85* | 27 | 86* | 79* | FLuc counter=51*
COc1cc(OC)c(OC)cc1/C=N/Nc1ncnc2c1[nH]c1ccccc12 | 12 | 2 | 25 | 84* | -3 | 2 | 55* | FLuc counter=12
SMILES | Beta apoptosis | Gli-Sufu antag | CSC inhib | Mdm2-MdmX inh | Shn3 inh set2 | PAX8 reporter | Mdm2-MdmX conf | others
CCOc1ccccc1N1CCN(C(=O)c2cc(-c3cc(OC)ccc3OC)nc3ccccc23)CC1 | 8 | 27 | 19 | 73* | 6 | 16 | 46* | FLuc counter=62*
Cn1c(=O)c2c(SCC(=O)Nc3ccccc3F)nc(C3CC3)nc2n(C)c1=O | -2 | 14 | -8 | 79* | 18 | -37 | 17
COc1ccccc1C(=O)Nc1ccc(S(=O)(=O)N2CCc3ccccc32)cc1 | 4 | -7 | 9 | -59 | 13 | nt | nt
O=[N+]([O-])c1cc([N+](=O)[O-])c2cc3ccccc3nc2c1 | 5 | -7 | 80* | 82* | 71 | 27 | 29
Cc1ccc(C2=NN(C(=O)CCl)C(c3cccs3)C2)o1 (stereo unspecified) | -24 | 6 | nt | 100* | 9 | 65* | 100* | FLuc counter=51*
Cc1ccc(-n2c(O)c(C=NCc3ccccn3)c3ccccc3c2=O)cc1C | 11 | -3 | -4 | 51* | 7 | 20 | 24
O=C(N[C@@H]1CC[C@H](CC(=O)N2CCCCC2)O[C@@H]1CO)c1ccc2c(c1)OCO2 | nt | nt | nt | nt | nt | 3 | nt
C[C@@H]1CN([C@H](C)CO)C(=O)c2cccc(NC(=O)C3CCCCC3)c2O[C@@H]1CN(C)Cc1ccc2c(c1)OCO2 | nt | nt | nt | nt | nt | -5 | nt
COc1ccccc1C(=O)NNC(=O)c1cc2ccccc2cc1O | nt | nt | nt | nt | -6 | 38 | nt
C[C@]12c3[nH]c4cc(-c5ccco5)ccc4c3CCN1C(=O)[C@@H](CC(=O)NCC13CC4CC(CC(C4)C1)C3)C[C@@H]2C(=O)N1CCOCC1 | nt | -3 | nt | 85* | 43 | 23 | 16
Cn1cnc(S(=O)(=O)N[C@@H]2CC[C@H](CC(=O)Nc3ccc(-c4ccccc4)cc3)O[C@@H]2CO)c1 | nt | nt | nt | nt | nt | 0 | nt
Cc1cc(C)cc(NC(=O)CSc2ccc(-c3ccccn3)nn2)c1 | 24 | 13 | 96* | 68* | 42 | 17 | 68* | FLuc counter=32
C[C@H](CO)N1C[C@H](C)[C@@H](CN(C)C(=O)NC2CCCCC2)OCCCC[C@H](C)Oc2ccc(NC(=O)Nc3ccccc3)cc2C1=O | nt | nt | nt | nt | nt | 12 | nt
C[C@H](CO)N1C[C@H](C)[C@H](CN(C)Cc2ccncc2)Oc2ccc(NC(=O)Nc3cccc4ccccc34)cc2CC1=O | nt | nt | nt | nt | nt | 42 | nt
O=C(CN1CCN(C(c2ccccc2)c2ccccc2)CC1)N1CCOCC1 | 4 | 5 | 5 | 6 | 13 | nt | nt
CC(=O)/C(C#N)=C1\NC(=O)C(Cc2cc(Cl)ccc2Cl)S1 (stereo unspecified) | 14 | 3 | 72 | 96* | 27 | -13 | 83* | FLuc counter=31
Cc1ccc(C(C(=O)NCc2ccco2)N(C(=O)CNC(=O)c2cccs2)c2ccc(C)cc2C)cc1 (stereo unspecified) | 25 | 0 | 12 | 59* | -26 | nt | 4
